Compound activity: PubChem BioAssay, National Center for Advancing Translational Sciences (NCATS)
Compounds with a hit are over-represented: about 0.45% of the library has one in this group of screens.
USP1-UAF1 inh = blocks the human USP1/UAF1 deubiquitinase complex; 390,000 compounds, 0.23% hits; Potency, µM (titrated, usually from 57.1 µM), usual class: inhibitors; AID 743255; recombinant USP1/UAF1, Ub-Rhodamine cleavage fluorescence; note: nearly all actives have a fitted effect of over 60% in size
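High-throughput fluorogenic screen: 1nM USP1/UAF1 complex, Ub-Rho substrate 150nM final, 50mM HEPES pH 7.8 with 0.5mM EDTA, 0.1 mg/ml BSA, 1mM TCEP and 0.01% Tween-20.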
EPAC2 antag = antagonists of human EPAC2 | EPAC2 GEF exchange of Rap1B-BODIPY-GDP, fluorescence | Potency, µM (series often up to 114 µM), hits mostly inhibitors | 360,000 compounds, 0.18% hits | AID 720708; note: nearly all actives have a fitted effect of over 45% in size
EPAC1 antag = antagonists of human EPAC1 | O95398 | EPAC1 GEF assay, Rap1b-BODIPY-GDP exchange fluorescence | Potency, µM (series often up to 115 µM), hits mostly inhibitors | 360,000 compounds, 0.14% hits | AID 720709; note: nearly all actives have a fitted effect of over 50% in size
EPAC2 agonist = agonists of human EPAC2 (RAPGEF4); AID 720711; 360,000 compounds, 0.079% hits; EPAC2 activation, biochemical qHTS; response scale: 100% = 6.5 mM cAMP response; Potency, µM (doses to about 154 µM), actives largely listed as activators; note: nearly all actives have a fitted effect of over 50% in size
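Compounds were titrated in qHTS against a Rap1B-BODIPY-GDP (250 nM) complex with EPAC2 (100 nM) and GDP (50 uM). BODIPY-GDP release tracked at 480/540 nm over 30 min at room temperature, normalized to 6.5 mM cAMP.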
EPAC1 agonist = agonists of human EPAC1; EPAC1 agonist qHTS, biochemical assay; response scale: 100% = response to 6.5 mM cAMP; O95398; Potency, µM (highest dose often 154 µM), most hits filed as activators; AID 720707; 360,000 compounds, 0.073% hits; note: nearly all actives have a fitted effect of over 60% in size
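EPAC1 100 nM, Rap1B–BODIPY-GDP 250 nM, unlabeled GDP 50 uM; compound titration; 5 min RT; kinetic read ex480/em540 at 5-min intervals ×30 min; data normalized to 6.5 mM cAMP agonist control.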
A number is an active result; n = inactive; u = inconclusive; x = not tested or not shown. Calls come from the whole dose curve; as a rule, active = well fitted curve in the direction sought with a large enough effect; inconclusive = small, poorly fitted or top-dose-only effect, or another doubt; inactive = no such curve, though single readings can be large; an effect the other way counts as inactive or inconclusive.

SMILES	USP1-UAF1 inh	EPAC2 antag	EPAC1 antag	EPAC2 agonist	EPAC1 agonist
Cc1ccc2c(c1)c(=O)c1c3n2CCN(C(=O)CCl)C3CC1 (configuration not stated)	31.6µM	n	n	n	n
COc1cccc(C2CC(c3cccs3)=NN2C(=O)c2ccco2)c1O (configuration not stated)	n	35µM	n	n	n
COc1ccc(NC(=O)NNC(=O)C(C)Oc2ccc(C(C)C)cc2)c(OC)c1 (configuration not stated)	n	n	n	n	n
CCOc1ccc(C=NNc2ccc(S(=O)(=O)Nc3ccccc3C(=O)O)cc2[N+](=O)[O-])cc1OC	n	n	n	n	n
O=C(NCCc1ccccc1Cl)c1ccc(Cn2c(=O)c3cccn3c3cccnc32)cc1	n	x	x	x	x
COc1ccc(-c2[nH]c(-c3ccc(SC)cc3)nc2SCC(=O)Nc2nccs2)cc1	n	n	70.8µM	n	n
Cc1c2cnn(CC(=O)NCCc3ccccc3)c(=O)c2c(C)n1Cc1ccccc1	n	x	x	x	x
COc1cc(NS(=O)(=O)c2ccc(Nc3nc(-c4ccccc4)cs3)cc2)nc(OC)n1	n	n	79µM	n	n
CN1CCN(C(=O)Cn2c(-c3cccs3)cc3ccccc32)CC1	n	x	x	x	x
CN1/C(=C/C=C(C#N)C#N)C(C)(C)c2ccccc21	u	n	n	112µM	n
Cc1ccc2c(c1)c1c3n2CCN(C(=O)CN2CCN(C)CC2)C3CCC1 (configuration not stated)	n	n	n	n	n
CCNc1cccc2c1C(=O)N(C)C2=O	15.8µM	n	n	u	u
COc1ccc(-c2cc3ccc(O)c(CN4CCOCC4)c3oc2=O)cc1	n	x	x	x	x
COc1ccccc1CNC(=O)CCc1c(C)nn(-c2ccc(N3CCCCC3)nn2)c1C	n	x	x	x	x
CCCCNC(=O)CSc1nc2n[nH]c(C)c2c(=N)n1-c1ccccc1CC	n	x	x	x	x
CN1/C(=C\C=C(C#N)C#N)C(C)(C)c2ccccc21	u	n	n	63.1µM	n
Cc1ccc(O)c(N=Cc2cc(Cc3ccccc3)cc([N+](=O)[O-])c2O)c1	25.1µM	u	u	n	n
CC1=C(C(=O)OCc2ccccc2)C(c2ccc(C(C)(C)C)cc2)NC(=O)N1CCCCCC(=O)O (configuration not stated)	n	16µM	n	n	n
COc1ccccc1NC(=O)c1cc(S(=O)(=O)NCCC2=CCCCC2)ccc1F	n	x	x	x	x
COc1ccc(C2=C(N)c3ccccc3C2=O)cc1	n	n	n	n	n
CC1CCc2c(sc(NC(=O)c3ccccc3C(=O)O)c2C#N)C1 (configuration not stated)	n	n	n	n	n
CCOC(=O)/C(C#N)=C\c1ccc(N2CCN(C/C=C/c3ccccc3)CC2)cc1	28µM	n	n	50µM	89µM
O=C1c2cccc3c(N4CCCCC4)ccc(c23)C(=O)N1c1ccccc1O	28µM	n	n	100µM	u
COC(=O)c1scc(-c2ccc(C)cc2)c1S(=O)(=O)Nc1cc(C)c(Cl)cc1OC	n	x	x	x	x
COc1cccc(C(=O)Nc2ccc(-c3nc4ccccc4s3)cc2Cl)c1	n	x	x	x	x
SMILES	USP1-UAF1 inh	EPAC2 antag	EPAC1 antag	EPAC2 agonist	EPAC1 agonist
CC(C)C[C@H](NC(=O)C1(c2ccccc2)CCN(C(=O)OC(C)(C)C)CC1)C(=O)N1CCC[C@H]1C(=O)O	n	79µM	u	n	n
Cc1cc(C)c2nc(NNC(=O)c3cc(=O)c4ccccc4o3)sc2c1	28µM	n	n	n	n
N#Cc1c(N2CCCC2)nc(N)c2c(N)nc(N3CCCC3)cc12	0.32µM	u	u	u	n
Cc1cccc(NC(=O)C(=O)c2cc(C)n(-c3ccccc3)c2C)c1C	n	x	x	x	x
O=C(Nc1cccc(Cl)c1)c1ccc2c(c1)CCN2S(=O)(=O)c1ccccc1	n	x	x	x	x
COc1ccc(Cn2c(O)c(C=Nc3ccccc3C(=O)O)c3ccccc3c2=O)cc1	u	u	n	n	n
CCOC(=O)c1c(NC(=O)c2nc(S(C)(=O)=O)ncc2Cl)sc(C(C)=O)c1C	n	x	x	x	x
CC(C)c1ccc(NC(=O)c2cn(C3CCCCC3)c(=O)c3c2c2ccccc2n3C)cc1	n	x	x	x	x
CCOC(=O)Cc1csc(NS(=O)(=O)c2ccccc2)n1	n	n	n	n	n
COc1cc(NS(=O)(=O)c2ccc(NC(=S)Nc3ccccc3)cc2)nc(OC)n1	n	n	n	n	n
CC(=O)Nc1cccc(/C(C)=N/Nc2ccc(S(=O)(=O)Nc3ccccc3C(=O)O)cc2[N+](=O)[O-])c1	u	u	50µM	n	n
Cc1ccc(F)c(NC(=O)/C(C#N)=C(\O)c2ccc(C(C)(C)C)cc2)c1	22µM	n	56µM	n	n
CS(=O)(=O)c1ccc2c(c1)sc1nc(=O)c(/C=C3/C=CC(=O)C(O)=C3)c(N)n12	u	n	50µM	n	n
COc1cc(/C=C2\SC(=Nc3ccc(Cl)c(C(=O)O)c3)NC2=O)c(Br)c(Br)c1O	18µM	u	u	n	n
COCOCCn1cc(CN2CCS(=O)(=O)N(Cc3ccc(-c4ccc(F)cc4)cc3)C(CC(C)C)C2=O)nn1 (configuration not stated)	n	13µM	n	n	n
CCCCn1c(NC(=O)c2ccc(Br)o2)c(S(=O)(=O)c2ccccc2)c2nc3ccccc3nc21	28.2µM	n	n	n	n
Nc1ncc(Br)cc1S(=O)(=O)Nc1cc(C(F)(F)F)cc(C(F)(F)F)c1	n	16µM	u	n	n
O=C1CSC(=S)N1/N=C/c1ccc(O)c(O)c1O	u	n	25µM	n	n
CCN1CC=C2C(C#N)=C(N)C(C#N)(C#N)[C@H](c3cccc(OC)c3OC)[C@H]2C1	31.6µM	n	n	n	n
O=C1c2cccc3c(N4CCCCC4)ccc(c23)C(=O)N1CCO	u	n	n	n	n
CCCCCCCCN1C(=O)[C@H](CC(=O)NCc2ccc(OC)c(OC)c2)C[C@@]2(C(=O)OCC)CCC=C12	x	u	n	n	n
CN(C)S(=O)(=O)N(CC(=O)NCCSCc1ccccc1Cl)c1ccccc1	n	x	x	x	x
Cc1ccc(NC2=C/C(=N/S(=O)(=O)c3cccs3)c3ccccc3C2=O)cc1C	n	n	n	n	n
Nc1c(C(=O)NCC2CCCO2)sc2nc3c(c(-c4ccco4)c12)CC/C3=C\c1ccco1 (configuration not stated)	28µM	n	20µM	n	n
Cc1c(CNCc2ccc(OC(C)C)cc2)c(C(=O)O)c(C)n1Cc1ccc(Cl)cc1	n	x	x	x	x
SMILES	USP1-UAF1 inh	EPAC2 antag	EPAC1 antag	EPAC2 agonist	EPAC1 agonist
COc1ccc(CC(=O)Nc2nc(-c3cccnc3)cs2)cc1	n	n	13µM	n	n
Cc1c(Cl)cnc(NC(=O)COC(=O)c2ccc([N+](=O)[O-])s2)c1Cl	17.8µM	n	u	n	n
O=c1[nH]c2c(s1)C=Nc1ccccc1N2	28µM	n	n	u	n
CN1CC=C2C(C#N)=C(N)C(C#N)(C#N)[C@H](c3cccs3)[C@H]2C1	u	n	n	n	n
COC(=O)c1cc(Br)c(=O)n(CCc2ccc(F)cc2)c1	n	28µM	n	n	n
Cc1ccc(NS(=O)(=O)c2cc(Br)cnc2N)c(Cl)c1	n	n	n	n	n
O=C1c2ccccc2-c2onc3ccc(NCCCn4ccnc4)c1c23	28µM	n	n	n	100µM
O=C(N/N=C/c1ccc(O)cc1)c1cccc(C(F)(F)F)c1	n	n	n	n	n
